Hit rate of the full screen: of about 190,000 compounds, about 930 (0.49%) were called active.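 Rule for the calls: active = z-score of insulin promoter reporter brightness in nuclei below -3 at 5 µM, with at least 500 cells counted; inconclusive = wells with under 500 cells, flagged as toxic or sparse; inactive = the rest.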 The list shows a part of the results. Potency and affinity values are given separately.

The results in this text go back to PubChem BioAssay AID1628 (Sanford-Burnham Center for Chemical Genomics, 2009).

This assay is described as follows: insulin promoter down-regulators in MIN6 cells, imaging, high-content screening, mouse beta cells (AID 1628). The settings on record: MIN6 insulin promoter GFP reporter, at 5 µM, active compounds read low.
On to `CCOc1cc(/C=C/C(=O)Nc2ccc(C(=O)NCCN(CC)CC)cc2)ccc1OCC(C)C`, for which the z-score is -4.98 (active).
As to `Cc1cc(S(=O)(=O)NC2CCCCC2)c(C)s1`, the z-score was 3.49 (inactive).
Take `Cc1cc(N/N=C/c2ccc([N+](=O)[O-])o2)nc2ccccc12`: the z-score is 8.56 (inactive).
As for `Cc1cccc2c(C(=O)N3CCN(C(=O)c4ccco4)CC3)cc(-c3cccc(Br)c3)nc12`, the figure is -4.53 (active); as for `Cc1ccc(/C(C#N)=C\c2ccc(N3CCOCC3)o2)cc1`, 6.7 (inactive); as for `COc1ccc(OCCn2cc(/C(N)=N/O)c3ccccc32)cc1`, 3.09 (inactive).
For `Cn1c(CNc2nc3ccccc3n2C)nc2ccccc21`, the z-score was 1.15 (inactive).
As to `CCc1ccccc1NC(=S)N(CCN(C)C)C(C)c1ccccn1` (centres undefined), the z-score is -5.14 (active).
As for `CSC(=Nc1cccc(C)c1)NC#N`, the z-score was -5.35 (active).
As for `COc1ccc(C2C3=C(CCCC3=O)Nc3ccc4ncccc4c32)cc1OC` (centres undefined), the figure is 2.27 (inactive); as for `CC(=O)Oc1ccc2c(c1)Oc1cc(OC(C)=O)ccc1C21OC(=O)c2ccccc21`, 15.3 (inactive).
For the compound `COc1ccc2nc(SCC(C)=O)c(C#N)cc2c1`, the z-score is 8.23 (inactive).
As for `Cc1ccc(CNc2ccc3c(c2)OCO3)c(C)c1`, the z-score is 3.69 (inactive).
Regarding `Clc1ccc2[nH]c3c(NCC4CCCO4)ncnc3c2c1` (centres undefined), the z-score is -4.6 (active).
In the case of `Cc1nn(-c2c(Cl)cc(Cl)cc2Cl)c(=O)c2ccccc12`, the z-score was 3.38 (inactive).
Turning to `O=C(Nc1ccccc1)c1ccccc1NS(=O)(=O)c1ccc(Cl)s1`, the z-score was -3.51 (active).
With `CC1=NN(c2ccccc2)C(=O)C1/C=C1\NC(=S)NC1=O` (centres undefined), the z-score is 3.53 (inactive).
Consider `CCOC(=O)N1CCN(/C=C(\C#N)c2nc3ccccc3s2)CC1`, for which the z-score is 3.47 (inactive).
`CCOc1ccc(C2=C(C=Nc3c(C)n(C)n(-c4ccccc4)c3=O)C(c3ccc(F)cc3)c3ccccc3O2)cc1` (centres undefined): the z-score was -4.16 (active).
Turning to `Cn1c(SCC(=O)NNC(=O)Cc2ccccc2)nnc1-c1ccc(Cl)cc1`, the z-score is -3.49 (active).
Turning to `Cc1cc(Nc2nn(C)c(N)c2C#N)ccc1F`, the z-score is 6.01 (inactive).
As for `Cc1ccc(N=C2NC(=O)/C(=C/c3cn(C)c4ccccc34)S2)cc1C`, the z-score is 3.02 (inactive).
`COc1ccc(NC(=O)/C(C#N)=C\c2ccc(N3CCOCC3)o2)cc1`: the z-score is 3.17 (inactive).
Turning to `Cc1cc(C)n(C(=O)CCC2COc3ccccc3O2)n1` (centres undefined), the z-score was 3.53 (inactive).
In the case of `C#CCOCCOCCOCCNc1nc(N2CCN(C(=O)[C@H](CCCCN)n3cc(CCCC)nn3)CC2)nc(N2CCN(C(=O)[C@H](CCCCN)n3cc(CCCC)nn3)CC2)n1`, the z-score is -4.64 (active).
As to `CCN(CC)c1ccc2cc(-c3nnc(-c4ccncc4)o3)c(=O)oc2c1`, the z-score was 4.43 (inactive).
Turning to `O=C(CSc1oc(-c2ccco2)nc1S(=O)(=O)c1ccc(F)cc1)NCC1CCCO1` (centres undefined), the z-score is 0.69 (inactive).
As for `N=c1c2c(n(Cc3ccc(F)cc3)c3c1CCC3)CCC2`, the z-score was -5.9 (active).
On to `O=C(Nc1ccc(F)cc1)NC1CCN(Cc2ccccc2)CC1`, for which the z-score was -3.27 (active).
With `Cc1ccc(S(=O)(=O)c2nc(-c3cccs3)oc2NCCCN(C)C)cc1`, the z-score is -5.47 (active).
As for `CCn1nnc2sc3c(c2c1=O)CCC(C)C3` (centres undefined), the z-score is 3.59 (inactive).
In the case of `N#C/C(=C/c1ccc(N2CCCCC2)o1)C(=O)Nc1ccc(Cl)cc1`, the z-score was 17.2 (inactive).
As for `Cn1nc(CC(=O)Nc2cccc3ncccc23)c2ccccc2c1=O`, the figure is -4.57 (active); as for `CCCCCCc1cc2cc(-c3nnc(-c4ccccc4OC)o3)c(=O)oc2cc1O`, 8.91 (inactive); as for `COc1ccc(NC(=O)c2[nH]c(C)c(C(C)=O)c2C)cc1Cl`, 3.83 (inactive).
Under `C=CCSc1nnc(C)c(/C=C/Nc2ccc(Cl)cc2)n1` stands 5.19 (inactive); under `Cc1nc2c(oc3ccccc32)c(=O)o1`, 4.23 (inactive).
For the compound `COc1cccc(-n2nc(C#N)c(Cl)cc2=O)c1`, the z-score is -3.8 (active).
As to `CC(C)CCN(C(=S)Nc1cccc(F)c1)C(C)c1cccs1` (centres undefined), the z-score is 4.77 (inactive).
Regarding `COc1ccc(-c2ccc3c(N)c(C(=O)c4cccc(OC)c4)sc3n2)cc1`, the z-score was 4.07 (inactive).
Turning to `CCOC(=O)c1nnn(-c2nonc2N)c1-c1ccc(OC)cc1`, the z-score was -5.06 (active).
Under `CCN(C(=S)Nc1cccnc1)c1cccc2ccccc12` stands -3.01 (active).
In the case of `CCOC(=O)c1c(NC(=O)c2ccccc2)sc2c1CCc1ccccc1-2`, the z-score is -5.18 (active).
Turning to `NCCc1nnc(SCc2ccccc2F)o1`, the z-score was 1.04 (inactive).
Take `O=C(O)c1ccc(N2C(=O)Nc3ccccc3N2O)cc1`: the z-score is 2.34 (inactive).
For the compound `CCC(=O)N1CCCc2cc(S(=O)(=O)N3CCN(c4ccccc4F)CC3)ccc21`, the z-score is -5.64 (active).
On to `Cc1[nH]ccc(=O)c1OCc1c(Cl)cccc1Cl`, for which the z-score is -6.12 (active).
Under `Cc1c(N=C2N=C(NC(=O)c3cccs3)c3ccccc32)c(=O)n(-c2ccccc2)n1C` stands 6.23 (inactive); under `COC(=O)c1cc(NC(=O)c2ccccc2)c(=O)oc1/C=C/Nc1ccc(Oc2ccccc2)cc1`, 10.8 (inactive).
In the case of `O=C(CSc1nnc(-c2cccs2)o1)N1CCOCC1`, the z-score was -4.31 (active).
Consider `O=C(COC(=O)c1ccco1)NCC1CCCO1` (centres undefined), for which the z-score is 3.04 (inactive).
In the case of `COc1cc([N+](=O)[O-])ccc1-c1ccc(/C=N/NC(N)=O)o1`, the z-score is 3.33 (inactive).
Regarding `CN(C)S(=O)(=O)c1ccc(N2CCN(S(=O)(=O)c3ccc(F)cc3)CC2)c(Cl)c1`, the z-score is -3.39 (active).
In the case of `CN(C)C(=O)CSc1nnc(-c2cnccn2)n1C`, the z-score was 0.77 (inactive).
As to `CN(C)S(=O)(=O)Oc1cccc(C(=O)Nc2ccc([N+](=O)[O-])cc2)c1`, the z-score was 3.38 (inactive).
Under `Cc1nc2c(ccc3nc(NC(=O)C4CC4)sc32)s1` stands 2 (inactive); under `O=c1[nH]c2ccc(NS(=O)(=O)c3ccc([N+](=O)[O-])cc3)cc2[nH]1`, 2.55 (inactive).
Consider `O=C(C1=C(O)C(=O)N(c2nccs2)C1c1ccccc1)c1cc2ccccc2o1` (centres undefined), for which the z-score was 13.5 (inactive).
As for `Cc1ccc(-c2cc(C(F)(F)F)n3nc(C(=O)NCCCn4ccnc4)cc3n2)cc1C`, the figure is -5.59 (active).
